The target of test [1] is IKZF1 (dCK*-IKZF1 fusion in HEK293FT) (UniProt Q13422). The test is described as follows: inhibition of IKZF1 HTRF signal (DMSO = 0%, pomalidomide 10 uM = 100%); higher = lower IKZF1 protein level. Particulars: compound concentration: 5 uM, overnight (~20 h). The method, boiled down:
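After overnight treatment at 37 °C with 5 μM compound in single wells, HEK293FT cells (2000/well, 384-well) stably expressing an IKZF1 fusion were lysed for 30 min at room temperature. A commercial HTRF total-IKZF1 antibody kit was incubated with the lysate overnight, and the time-resolved FRET ratio at 665/620 nm was corrected for background. Data are given as percent inhibition of IKZF1 signal relative, on each plate, to vehicle and a reference degrader, set at 0% and 100% respectively.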
In general terms: In TR-FRET formats the signal depends on donor and acceptor labels being close together.

The subject of a further test is HEK293FT dCK*-only. Nature of the test: relative growth in counter assay (no AraC = 100%, AraC + DMSO = 0%); higher = more growth rescue independent of IKZF1. To be noted: compound concentration: 5 uM; AraC concentration: 0.3 uM; overnight pretreatment + 4 days AraC. The method, boiled down: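 Counter assay in HEK293FT cells expressing dCK* alone (300/well, 384-well). Cells received 5 μM compound 2 h after seeding, then after overnight at 37 °C a nucleoside suicide substrate at 0.3 μM plus medium for 4 days. On day 5, Hoechst 33342-stained nuclei were counted by imaging. Relative growth was normalised per plate to wells without suicide substrate (100%) and substrate plus vehicle (0%).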

Another test has as its system HEK293FT dCK*-IKZF1. Nature of the test: relative growth recovery (pomalidomide 10 uM = 100%, DMSO = 0%); higher = more growth rescue (IKZF1 fusion degradation). To be noted: compound concentration: 5 uM; AraC concentration: 0.3 uM; overnight pretreatment + 4 days AraC. In short, it runs like this:
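Means of duplicates from different days are given for growth recovery, normalised per plate against a reference degrader and vehicle. The reference degrader set the 100% level and vehicle the 0% level. HEK293FT cells stably expressing a deoxycytidine kinase–IKZF1 fusion (300/well, 384-well) received 5 μM compound 2 h after seeding and, after overnight at 37 °C, 0.3 μM of a nucleoside suicide substrate plus medium for 4 days. Nuclei stained with Hoechst 33342 were then counted by whole-well imaging on day 5.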

Counter-ions that a name gives are not always drawn.

Chain of IKZF1 (dCK*-IKZF1 fusion in HEK293FT) (Q13422 whole entry, looked up, the tested form may be a part): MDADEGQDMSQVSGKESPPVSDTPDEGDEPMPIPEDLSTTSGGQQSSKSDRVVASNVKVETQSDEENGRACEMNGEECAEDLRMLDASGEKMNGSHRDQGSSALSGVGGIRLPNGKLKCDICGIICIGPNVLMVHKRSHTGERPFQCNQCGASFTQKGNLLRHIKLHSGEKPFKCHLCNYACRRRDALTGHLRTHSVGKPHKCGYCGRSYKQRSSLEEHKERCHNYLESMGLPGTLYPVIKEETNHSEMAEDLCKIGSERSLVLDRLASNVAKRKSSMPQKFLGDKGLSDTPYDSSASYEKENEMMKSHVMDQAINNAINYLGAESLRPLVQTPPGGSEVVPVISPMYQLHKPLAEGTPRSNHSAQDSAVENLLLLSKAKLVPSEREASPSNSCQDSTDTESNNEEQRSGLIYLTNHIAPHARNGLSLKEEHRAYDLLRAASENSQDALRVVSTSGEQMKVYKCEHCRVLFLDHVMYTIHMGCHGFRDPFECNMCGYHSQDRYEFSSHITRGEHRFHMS

On to `Oc1c(Cl)cc(Cl)cc1Sc1cc(Cl)cc(Cl)c1O`, for which the “inhibition of IKZF1 HTRF signal” value in test [1] was 7.52%. The “relative growth in counter assay” value in the test with HEK293FT dCK*-only is -3.52%. The relative growth recovery in the test on HEK293FT dCK*-IKZF1 was -1.73%.
Taken in the same sequence, the figures for `S=C(NCc1ccc2c(c1)OCO2)N1CCN(c2ncnc3c2oc2ccccc23)CC1` [Amuvatinib (MP-470)] were -37.4%, -17.4% and -0.14%.
On the same counts, the results for `CCN(CC)C(=S)SSC(=S)N(CC)CC` are -34.2%, -35.6% and -12.6%.
Taken in the same sequence, the figures for `COC(=O)Nc1nc2cc(C(=O)c3ccccc3)ccc2[nH]1` [Mebendazole] were 9.13%, -30.6% and -10.7%.
In the case of `Cc1coc2c1C(=O)C(=O)c1c-2ccc2c(C)cccc12` [Tanshinone I], in test [1], the “inhibition of IKZF1 HTRF signal” value was -2.3%. In addition, in the test with HEK293FT dCK*-only, the “relative growth in counter assay” value was -6.51%. Further, the relative growth recovery with HEK293FT dCK*-IKZF1 was -3.83%.
On the same counts, the results for `C=CC(=O)Nc1cccc(Oc2nc(Nc3ccc(N4CCN(C)CC4)cc3)nc3ccsc23)c1` [Olmutinib] are -18.2%, -23.3% and -7.07%.
Taken in the same sequence, the figures for `COC(=O)C1=C(C)NC(C)=C(C(=O)OCC(C)C)C1c1ccccc1[N+](=O)[O-]` (stereo not drawn) [Nisoldipine] were -28.1%, -8.81% and -3.19%.
Consider `C=CCc1ccc(O)c(-c2cc(CC=C)ccc2O)c1` [Magnolol], for which the “inhibition of IKZF1 HTRF signal” value in test [1] is -27.1%. The “relative growth in counter assay” value in the test on HEK293FT dCK*-only was -9.5%. Also, the relative growth recovery in the test on HEK293FT dCK*-IKZF1 was found to be 2.08%.
`Fc1ccc(C(c2ccc(F)cc2)N2CCN(C/C=C/c3ccccc3)CC2)cc1` [flunarizine]: the “inhibition of IKZF1 HTRF signal” value in test [1] was -47%. The “relative growth in counter assay” value in the test with HEK293FT dCK*-only is 1.76%. Further, the relative growth recovery with HEK293FT dCK*-IKZF1 was -0.165%.
Taken in the same sequence, the figures for `CC1(C)C(/C=C/C=C/C=C/C=C2/N(CCCCS(=O)(=O)[O-])c3ccc4ccccc4c3C2(C)C)=[N+](CCCCS(=O)(=O)[O-])c2ccc3ccccc3c21` [Cardiogreen] were -28.9%, -5.7% and 0.4%.
On the same counts, the results for `CCCCOc1ccc(-c2cncc(C(=O)NCc3cccnc3N3CCOCC3)c2)cc1Cl` are -19.5%, -0.15% and 4.37%.
Taken in the same sequence, the figures for `CCCS(=O)c1ccc2nc(NC(=O)OC)[nH]c2c1` (stereo not drawn) [Albendazole Oxide (Ricobendazole)] were 24.3%, -7.11% and -2.83%.
Consider `Nc1ccc(/N=N/c2ccccc2)c(N)n1`, for which the “inhibition of IKZF1 HTRF signal” value in test [1] was -28.9%. In addition, the “relative growth in counter assay” value in the test with HEK293FT dCK*-only is -3.22%. The relative growth recovery in the test on HEK293FT dCK*-IKZF1 was -1.03%.
Taken in the same sequence, the figures for `C=CC(=O)c1ccc2ccccc2c1` [JAK3-inhibitor-V] were -28.5%, -15.1% and 0.695%.
Taken in the same sequence, the figures for `O=C(NCC1CCCCN1)c1cc(OCC(F)(F)F)ccc1OCC(F)(F)F` (stereo not drawn) [flecainide] were -38%, -3.96% and 0.135%.
On the same counts, the results for `CSc1ccc2c(c1)N(CCC1CCCCN1C)c1ccccc1S2` (stereo not drawn) [Thioridazine HCl] are -1.96%, -2.48% and -2.37%.
`CNC[C@H](O)c1ccc(O)c(O)c1` [Epinephrine (L-(-)-Epinephrine-(+)-Bitartrate)]: the “inhibition of IKZF1 HTRF signal” value in test [1] is -25.3%. Moreover, the “relative growth in counter assay” value in the test with HEK293FT dCK*-only is -10.5%. Moreover, in the test with HEK293FT dCK*-IKZF1, the relative growth recovery is -3.19%.
On the same counts, the results for `CC1=C(C(=O)OC(C)C)C(c2cccc([N+](=O)[O-])c2)C(C(=O)OC2CN(C(c3ccccc3)c3ccccc3)C2)=C(N)N1` (stereo not drawn) [Azelnidipine] are 10.4%, 12.8% and 0.07%.
On the same counts, the results for `c1cncc(CN2CCC(n3ncc4c(N5CCOCC5)nc(-c5ccc6[nH]ccc6c5)nc43)CC2)c1` are 30.4%, -26.4% and -11.3%.
Taken in the same sequence, the figures for `COc1ccc(-c2ccc3c(N4CCOC[C@@H]4C)nc(N4CCOC[C@@H]4C)nc3n2)cc1CO` were 50%, -33.9% and -13.8%.
Take `CC(C)(C)c1ccc(/C=C/C(=O)Nc2ccc3c(c2)OCCO3)cc1`: the “inhibition of IKZF1 HTRF signal” value in test [1] was -32%. The “relative growth in counter assay” value in the test with HEK293FT dCK*-only was -1.73%. In the test with HEK293FT dCK*-IKZF1, the relative growth recovery turned out to be 0.45%.
On the same counts, the results for `CC[C@@]1(O)C(=O)OCc2c1cc1n(c2=O)Cc2cc3c(CN(C)C)c(O)ccc3nc2-1` [Topotecan HCl] are 54.2%, -34.6% and -13.3%.
Take `CN1C(=O)/C(=C2/C(=O)Nc3ccccc32)c2ccccc21` [Meisoindigo]: in test [1], the “inhibition of IKZF1 HTRF signal” value was -22.1%. Also, the “relative growth in counter assay” value in the test on HEK293FT dCK*-only is -7.74%. Further, in the test on HEK293FT dCK*-IKZF1, the relative growth recovery is -3.15%.
Taken in the same sequence, the figures for `COc1ccc(-c2ccc3ncc4c(c3c2)n(-c2ccc(N3CCNCC3)c(C(F)(F)F)c2)c(=O)n4C)cn1` were 88.1%, -35.1% and -15.2%.
On the same counts, the results for `CC(C)(C)c1ccc(C(O)CCCN2CCC(C(O)(c3ccccc3)c3ccccc3)CC2)cc1` (stereo not drawn) are -24.6%, -9.63% and -1.42%.
Taken in the same sequence, the figures for `Cc1cc(/C=C2\SC(=O)N(c3ccccc3)C2=O)c(C)n1-c1cccnc1` were -32.6%, -4.98% and 0.895%.
`COc1ccc(CN2CCN(C(c3ccc(F)cc3)c3ccc(F)cc3)CC2)c(OC)c1OC`: the “inhibition of IKZF1 HTRF signal” value in test [1] was -50.6%. Also, in the test on HEK293FT dCK*-only, the “relative growth in counter assay” value turned out to be 1.19%. Also, the relative growth recovery in the test with HEK293FT dCK*-IKZF1 was found to be 0.625%.
As to `CC(C)(C)c1cc(O)c(C(C)(C)C)cc1O`, in test [1], the “inhibition of IKZF1 HTRF signal” value was -31.7%. Also, the “relative growth in counter assay” value with HEK293FT dCK*-only is -0.82%. The relative growth recovery in the test on HEK293FT dCK*-IKZF1 is -0.575%.
Taken in the same sequence, the figures for `CC(=O)Oc1ccccc1C(=O)Nc1ncc([N+](=O)[O-])s1` [Nitazoxanide] were 18.8%, -4.25% and 1.91%.
On to `CCCCCCCCCCCCCCCC[N+](C)(C)Cc1ccccc1` [Benzyldimethylhexadecylammonium chloride hydrate], for which the “inhibition of IKZF1 HTRF signal” value in test [1] amounted to 20.2%. Also, the “relative growth in counter assay” value in the test with HEK293FT dCK*-only was -20.7%. Moreover, the relative growth recovery in the test on HEK293FT dCK*-IKZF1 is -4.92%.
Taken in the same sequence, the figures for `C=C1C(=O)O[C@@H]2[C@H]3O[C@]3(C)CC/C=C(\C)CC[C@@H]12` [parthenolide-(alternate-stereo)] were -27.7%, -34.4% and -12.4%.
In the case of `O=[N+]([O-])c1ccc2nc(COCc3nc4ccc([N+](=O)[O-])cc4[nH]3)[nH]c2c1`, the “inhibition of IKZF1 HTRF signal” value in test [1] was -34.1%. Moreover, the “relative growth in counter assay” value in the test with HEK293FT dCK*-only is -3.14%. In the test with HEK293FT dCK*-IKZF1, the relative growth recovery worked out at 4.2%.
Taken in the same sequence, the figures for `Clc1ccccc1C(c1ccccc1)(c1ccccc1)n1ccnc1` [Clotrimazole] were -53.5%, 11.9% and 1.77%.
On the same counts, the results for `CC(C)[C@@H]1CC[C@@H](C)C[C@@H]1P(=O)(c1ccccc1)c1ccccc1` are -20.4%, 3.21% and -0.475%.
For the molecule `CN[C@H]1CC[C@@H](c2ccc(Cl)c(Cl)c2)c2ccccc21` [Sertraline HCl], the “inhibition of IKZF1 HTRF signal” value in test [1] came to 18.8%. The “relative growth in counter assay” value in the test with HEK293FT dCK*-only is -7.81%. The relative growth recovery in the test with HEK293FT dCK*-IKZF1 is -6.62%.
On the same counts, the results for `O=C1CN(/N=C/c2ccc(-c3ccc([N+](=O)[O-])cc3)o2)C(=O)N1` [dantrolene] are 27.9%, -3.99% and 4.57%.
Taken in the same sequence, the figures for `Cc1coc2c1C(=O)C(=O)c1c-2ccc2c1CCCC2(C)C` [Tanshinone IIA (Tanshinone B)] were 18.3%, 5.29% and 0.345%.
As for `CN(C)C(=O)C(CCN1CCC(O)(c2ccc(Cl)cc2)CC1)(c1ccccc1)c1ccccc1`, the “inhibition of IKZF1 HTRF signal” value in test [1] is -14.4%. For the same molecule, the “relative growth in counter assay” value in the test with HEK293FT dCK*-only came to 0.63%. Besides, the relative growth recovery in the test on HEK293FT dCK*-IKZF1 is -0.755%.
Taken in the same sequence, the figures for `C[C@H]1O[C@@H](n2cc(F)c(=O)[nH]c2=O)[C@H](O)[C@@H]1O` were -24.1%, -10.6% and 0.84%.
With `C/C(=N/Nc1nnc2c(n1)[nH]c1c(C)cccc12)c1ccccn1`, the “inhibition of IKZF1 HTRF signal” value in test [1] turned out to be 45.9%. The “relative growth in counter assay” value in the test with HEK293FT dCK*-only is -33%. For the same molecule, the relative growth recovery in the test with HEK293FT dCK*-IKZF1 is -12.6%.
As to `C=C1/C(=C\C=C2/CCC[C@]3(C)[C@@H]([C@H](C)/C=C/[C@H](C)C(C)(C)O)CC[C@@H]23)C[C@@H](O)C[C@@H]1O` [Ercalcitriol], the “inhibition of IKZF1 HTRF signal” value in test [1] is -35%. In the test with HEK293FT dCK*-only, the “relative growth in counter assay” value is 19.8%. The relative growth recovery with HEK293FT dCK*-IKZF1 came out at 6.62%.
Taken in the same sequence, the figures for `C[C@H]1COC2=C1C(=O)C(=O)c1c2ccc2c1CCCC2(C)C` [Cryptotanshinone] were -30.9%, 0.04% and -0.045%.
Taken in the same sequence, the figures for `O=C(O)c1ccc(/C=C2/SC(=S)N(c3cccc(C(F)(F)F)c3)C2=O)cc1` were -26.9%, -1.87% and -0.07%.
On the same counts, the results for `CN1C(=O)CC(C)(c2ccccc2)C1=O` (stereo not drawn) are 19.8%, 7.33% and 3%.
As for `CCCCNC(=O)NS(=O)(=O)c1ccc(C)cc1`, the “inhibition of IKZF1 HTRF signal” value in test [1] is -29.8%. Moreover, the “relative growth in counter assay” value in the test on HEK293FT dCK*-only was 0.26%. Further, the relative growth recovery in the test on HEK293FT dCK*-IKZF1 is -3.39%.
On the same counts, the results for `CCN(CC)CCCC(C)Nc1c2ccc(Cl)cc2nc2ccc(OC)cc12` (stereo not drawn) are 57.3%, -34.1% and -13.4%.

For the origin of these results see the supplement of paper PMC12340641.
